# Experimental data as given in PubChem BioAssay AID1445 (SRMLSC, 2008).
# The whole screen tested about 220,000 compounds, of which about 910 (0.41%) were called active.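 How the source made its calls: active means primary inhibition above the hit cutoff, then over 50% inhibition at one or more dose response concentrations (cut at about 23% in these data, passing the limit was not always enough); inconclusive means conflicting primary data, or primary hits not chosen for dose response; inactive means low primary inhibition, or under 50% at every dose.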 Shown is part of a subset that was picked to be rich in actives. Entries with a potency or affinity are not part of this list.
# Biological target: Aminopeptidase N (Plasmodium falciparum (isolate 3D7)) (UniProt O96935)
# Assay: malaria alanyl aminopeptidase activity blockers – biochemical, fluorogenic H-Leu-NHMec substrate, 1536-well (AID 1445);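 further: plate controls were DMSO full reaction for no effect and no enzyme background for full effect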
# Conditions: recombinant M1AAP, H-Leu-NHMec fluorogenic kinetic assay; at 30 µM, stronger effect = higher value unless noted
# Aminopeptidase N (Plasmodium falciparum (isolate 3D7)), sequence (O96935 whole entry, looked up): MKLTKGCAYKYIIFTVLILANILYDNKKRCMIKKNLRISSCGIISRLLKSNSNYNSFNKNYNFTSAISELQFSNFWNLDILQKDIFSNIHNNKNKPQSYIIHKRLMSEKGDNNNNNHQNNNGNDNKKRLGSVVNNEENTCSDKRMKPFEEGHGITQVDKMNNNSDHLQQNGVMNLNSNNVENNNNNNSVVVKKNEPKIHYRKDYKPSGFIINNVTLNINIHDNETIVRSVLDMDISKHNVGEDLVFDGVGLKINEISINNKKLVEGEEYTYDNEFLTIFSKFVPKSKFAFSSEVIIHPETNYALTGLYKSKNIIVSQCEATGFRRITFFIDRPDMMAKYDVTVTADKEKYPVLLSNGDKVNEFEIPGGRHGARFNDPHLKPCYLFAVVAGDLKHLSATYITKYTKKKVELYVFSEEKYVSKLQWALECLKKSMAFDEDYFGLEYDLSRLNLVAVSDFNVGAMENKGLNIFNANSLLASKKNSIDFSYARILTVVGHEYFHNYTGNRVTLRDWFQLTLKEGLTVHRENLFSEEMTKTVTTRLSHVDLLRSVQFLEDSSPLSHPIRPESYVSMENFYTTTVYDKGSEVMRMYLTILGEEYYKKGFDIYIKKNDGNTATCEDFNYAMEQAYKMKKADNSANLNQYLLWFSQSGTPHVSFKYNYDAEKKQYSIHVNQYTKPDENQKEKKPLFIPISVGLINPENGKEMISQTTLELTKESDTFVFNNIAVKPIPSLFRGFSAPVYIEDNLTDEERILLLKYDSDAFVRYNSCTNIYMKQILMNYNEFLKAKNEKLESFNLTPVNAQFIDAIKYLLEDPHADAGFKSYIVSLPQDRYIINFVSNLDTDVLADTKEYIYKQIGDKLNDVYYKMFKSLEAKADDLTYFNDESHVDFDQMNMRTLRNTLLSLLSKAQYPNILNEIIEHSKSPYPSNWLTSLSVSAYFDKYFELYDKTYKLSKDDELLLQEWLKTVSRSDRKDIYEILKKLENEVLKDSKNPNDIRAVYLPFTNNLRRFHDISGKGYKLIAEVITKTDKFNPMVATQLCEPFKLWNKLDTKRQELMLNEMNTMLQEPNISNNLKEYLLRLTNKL
row,SMILES,inhibition
1,O=Cc1c(OCc2ccccc2)ccc2ccccc12,16.3% (inactive)
2,CCOc1cc(C(=O)N(C)Cc2cc3ccccc3[nH]c2=O)cc(OCC)c1OCC,4.4% (inactive)
3,Cc1ccc(-c2n[nH]c(=O)c3ccccc23)cc1N,12.6% (inactive)
4,C=CCn1c(COc2ccccc2)nnc1SC(C)C(=O)N/N=C/c1cc(Cl)ccc1O (centres undefined),46.5% (active)
5,Cc1cccc(-c2cc(N)n(-c3ccccc3)n2)c1,15.4% (inactive)
6,O=C(CSCc1ccccc1)N1CCN(c2cccc(C(F)(F)F)c2)CC1,6.51% (inactive)
7,O=C(c1cnn(-c2ccccc2)c1-n1cccc1)N1CCN(C2CCCCC2)CC1,2.13% (inactive)
8,CCOc1ccc(NC(=NCc2ccc3c(c2)OCO3)SC2CC(=O)N(c3ccc(C(=O)O)cc3)C2=O)cc1 (centres undefined),1.35% (inactive)
9,CCOC(=O)Cc1csc(NS(=O)(=O)c2ccc3c4c(cccc24)C(=O)N3CC)n1,23.4% (active)
10,Cc1ccc2c(CN3C(=O)NC4(CCCCC4)C3=O)cc(=O)oc2c1C,8.97% (inactive)
11,O=C(Nc1cccc(NC(=O)c2cccs2)c1)c1ccco1,14.8% (inactive)
12,O=C(O)c1cc(-c2ccco2)nc2ccccc12,5.44% (inactive)
13,O=C(N/N=C(/CC(=O)c1cccs1)C(F)(F)F)c1ccc(O)cc1,30.4% (inactive)
14,CN(C(=O)c1cc2n(n1)C(C(F)(F)F)CC(c1ccco1)N2)c1ccccc1 (centres undefined),2.19% (inactive)
15,Cc1ccc(-n2c(C)nc3c(cnn3-c3ccc(C)c(C)c3)c2=O)cc1C,2.27% (inactive)
16,CCOCCCn1c(=S)[nH]c2cc(C(=O)NCCCN(CC)CC)ccc2c1=O,12.3% (inactive)
17,Cc1ccc(S(=O)(=O)Nc2nc3ccccc3nc2NCc2ccco2)cc1C,25.4% (active)
18,COc1ccc(C(C(=O)NC(C)(C)C)N(Cc2cccs2)C(=O)CCC(=O)Nc2cc(C)on2)cc1 (centres undefined),-3.34% (inactive)
19,Cc1cnc(NC(=O)CSc2nnc(C)n2N)s1,2.39% (inactive)
20,O=C(NN=C1CCN(Cc2ccccc2)CC1)c1ccccc1O,8.75% (inactive)

row,SMILES,inhibition
1,COC(=O)c1ccc(COc2ccc(/C=N/Nc3cccc(C(=O)O)c3)cc2)cc1,5.29% (inactive)
2,FC(F)(F)c1ccc(Oc2ccccc2Cl)nc1,2.42% (inactive)
3,CCn1c(C)cc(/C=C2\SC(=O)N(CC(=O)Nc3ccc(C)c(C)c3)C2=O)c1C,2.14% (inactive)
4,Cc1ccc(/C=N/N=C2\SCC(=O)N2CC2CC2)cc1,3.09% (inactive)
5,Oc1ccccc1N=Nc1nc(-c2ccccc2)c(-c2ccccc2)[nH]1,-7.75% (inactive)
6,CC(C)(C)n1nnnc1C(c1cccs1)N1CCN(Cc2ccc3c(c2)OCO3)CC1 (centres undefined),3.23% (inactive)
7,O=C1OCC=C1NNC(=O)c1cccnc1,4.75% (inactive)
8,COc1ccc(C(=O)Nc2cc(C(=O)NCCc3ccccc3)ccc2Cl)cc1,13.3% (inactive)
9,Cc1nc(-c2cccc(S(=O)(=O)N3CC(C)OC(C)C3)c2)cs1 (centres undefined),-2.63% (inactive)
10,Cc1c(O)c(CN2CCCCC2)cc2c1oc(=O)c1ccccc12,1.46% (inactive)
11,Cc1ccccc1-n1c(SC/C(O)=C(\C#N)c2nc3ccccc3[nH]2)nnc1-c1ccncc1,13.8% (inactive)
12,O=C(O)c1ccc(N2C(=O)c3cccc4c(C(=O)O)ccc(c34)C2=O)cc1,10.1% (inactive)
13,C=CCSC1=N/C(=C\c2cc(OCC)c(OC(C)=O)c([N+](=O)[O-])c2)C(=O)S1,10.7% (inactive)
14,O=C(CCc1ccccc1)N/N=C/c1cc(Br)ccc1O,16.7% (inactive)
15,CCOc1cc(/C=N/NS(=O)(=O)c2ccccc2)ccc1OS(=O)(=O)c1ccc(C)cc1,14.5% (inactive)
16,CCN1CC(CN(C)Cc2cn(-c3cccc(C)c3)nc2-c2cccc(F)c2)CC1=O (centres undefined),0.42% (inactive)
17,O=C(CSc1ncn[nH]1)NN(c1ccccc1)c1ccccc1,0.8% (inactive)
18,Cc1cc(=O)n(-c2ccc(Cl)cc2)c(=O)[nH]1,-2% (inactive)
19,Cn1cc(CNC(=O)C2c3ccccc3Oc3ccccc32)cn1,13.7% (inactive)
20,COc1ccc(C2CC(c3ccccc3)=NN2c2ccc(S(N)(=O)=O)cc2)cc1OC (centres undefined),19.9% (inactive)

row,SMILES,inhibition
1,CCOc1cc(C2C3=C(CC(C)(C)CC3=O)OC3=C2C(=O)CC(C)(C)C3)cc([N+](=O)[O-])c1O,14.2% (inactive)
2,O=C(CSc1nc2c(sc3ccccc32)c(=O)n1CCCN1CCOCC1)NCC1CCCO1 (centres undefined),1.22% (inactive)
3,Cc1cc(=O)oc2c(N)c(O)ccc12,8.69% (inactive)
4,CCc1ccc2[nH]c(=O)c(CN(Cc3ccccc3)Cc3nnnn3Cc3ccco3)cc2c1,13.2% (inactive)
5,O=C1N[C@@H](Cc2ccccc2)C(=O)N1CCN1CCOCC1,-7.62% (inactive)
6,O=[N+]([O-])c1cccc(NC2=NCCC2)c1,3.59% (inactive)
7,COC(=O)Cc1c(C)c2ccc(OCC(C)=O)c(C)c2oc1=O,14.3% (inactive)
8,CCOC(CCn1c(SCC(=O)Nc2cc(C)on2)nc2ccccc2c1=O)OCC,4.19% (inactive)
9,CCOC(=O)CSc1nc2cc(C(=O)NCc3ccco3)ccc2c(=O)n1-c1ccc(F)cc1,4.72% (inactive)
10,CCCC1=[N+](CC(C)=O)CCn2c(C)ccc21,6.47% (inactive)
11,CC1(C)Cc2nc3sc(C(=O)NCCO)c(N)c3cc2CO1,1.79% (inactive)
12,O=C(CCNC(=O)c1ccccc1Cl)Nc1ccc(S(=O)(=O)Nc2ncccn2)cc1,-2.53% (inactive)
13,CC(C)CN(C(=O)COC(=O)c1ccccc1Sc1ccccc1C#N)C1CCS(=O)(=O)C1 (centres undefined),-1.64% (inactive)
14,Cc1ccccc1-c1cnn(-c2cccc([N+](=O)[O-])c2)c1N,1.77% (inactive)
15,COc1ccc2cc(C(=O)C3CCCN(C(=O)CSc4nnc(C)o4)C3)ccc2c1 (centres undefined),12.3% (inactive)
16,COc1ccc(Br)cc1/C=N/NC(=O)c1cc(Br)ccc1O,9.13% (inactive)
17,CCOC(=O)N1CCN(C(=O)COc2cc(=O)n(CC)c3ccccc23)CC1,3.47% (inactive)
18,O=C(NCCCc1ccccc1)C1CC(=O)N(c2ccc3c(c2)OCCO3)C1 (centres undefined),2.32% (inactive)
19,O=C(N/N=C/c1cccc(O)c1)c1ccc(NC(=O)c2cccc([N+](=O)[O-])c2)cc1,3.44% (inactive)
